Data reported in the supplement of paper PMC10849652.
Targets with a hit are over-represented here; the source holds about 8,800 in all. About 0.5% of all pairs of compound and target were hits. A number with no mark means an inactive call.

How the values were obtained:
Test in all cases: log2 fold change, soluble protein after heating vs DMSO (PISA); higher = thermal stabilisation; K562 lysate, 10 uM; active = over 0.2 and 3.5 SD of the protein, either way, in both replicates (recomputed)
lapatinib = compound: CS(=O)(=O)CCNCc1ccc(-c2ccc3ncnc(Nc4ccc(OCc5cccc(F)c5)c(Cl)c4)c3c2)o1 [lapatinib]
How it was run: (§1)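 The values are log-two fold changes in thermal stability compared with solvent controls and come from duplicates. They were obtained by TMTpro 16plex LC-MS/MS, with channel sums equalised, on the supernatant after 21,000xg for 90 min. That supernatant came from crude K562 extract at 1 mg/mL protein treated with 10 μM compound for 30 min, heated for 3 min across 48°C-58°C, pooled and brought to 0.5% NP-40 at 4°C.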

pictilisib = compound: CS(=O)(=O)N1CCN(Cc2cc3nc(-c4cccc5[nH]ncc45)nc(N4CCOCC4)c3s2)CC1 [pictilisib]
How it was run: as §1

crizotinib = compound: C[C@@H](Oc1cc(-c2cnn(C3CCNCC3)c2)cnc1N)c1c(Cl)ccc(F)c1Cl [crizotinib]
How it was run: as §1

[1] = compound: C[C@H](C1=CC=C(C=C1)C(=O)NC2=C3C=CNC3=NC=C2)N
How it was run: as §1

duvelisib = compound: C[C@H](Nc1ncnc2nc[nH]c12)c1cc2cccc(Cl)c2c(=O)n1-c1ccccc1 [duvelisib]
How it was run: as §1

gandotinib = compound: Cc1cc(Nc2cc(CN3CCOCC3)c3nc(C)c(Cc4ccc(Cl)cc4F)n3n2)n[nH]1 [gandotinib]
How it was run: as §1

tozasertib = compound: Cc1cc(Nc2cc(N3CCN(C)CC3)nc(Sc3ccc(NC(=O)C4CC4)cc3)n2)n[nH]1 [tozasertib]
How it was run: as §1

doramapimod = compound: Cc1ccc(-n2nc(C(C)(C)C)cc2NC(=O)Nc2ccc(OCCN3CCOCC3)c3ccccc23)cc1 [doramapimod]
How it was run: as §1

bafetinib = compound: Cc1ccc(NC(=O)c2ccc(CN3CC[C@H](N(C)C)C3)c(C(F)(F)F)c2)cc1Nc1nccc(-c2cncnc2)n1 [bafetinib]
How it was run: as §1

[2] = compound: Cc1cccc(CC(=O)N2CCc3c2ccc(-c2cn(C)c4ncnc(N)c24)c3F)n1
How it was run: as §1

Sequence of UniProt Q99766 (Q99766 whole entry, looked up): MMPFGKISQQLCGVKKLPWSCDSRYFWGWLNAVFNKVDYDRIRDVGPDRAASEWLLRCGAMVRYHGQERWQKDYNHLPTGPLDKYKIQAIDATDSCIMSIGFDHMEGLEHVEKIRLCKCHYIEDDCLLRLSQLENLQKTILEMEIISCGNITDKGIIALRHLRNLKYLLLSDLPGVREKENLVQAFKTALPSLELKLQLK
Sequence of UniProt Q96LJ7 (Q96LJ7 whole entry, looked up): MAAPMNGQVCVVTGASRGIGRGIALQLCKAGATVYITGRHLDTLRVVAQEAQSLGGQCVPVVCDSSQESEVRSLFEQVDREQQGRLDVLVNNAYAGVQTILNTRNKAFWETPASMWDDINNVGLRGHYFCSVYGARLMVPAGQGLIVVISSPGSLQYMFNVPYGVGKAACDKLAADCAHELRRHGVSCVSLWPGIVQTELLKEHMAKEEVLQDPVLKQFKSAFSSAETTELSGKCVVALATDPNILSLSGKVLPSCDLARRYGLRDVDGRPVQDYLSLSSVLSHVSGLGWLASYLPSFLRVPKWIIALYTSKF
Sequence of UniProt Q92796 (Q92796 whole entry, looked up): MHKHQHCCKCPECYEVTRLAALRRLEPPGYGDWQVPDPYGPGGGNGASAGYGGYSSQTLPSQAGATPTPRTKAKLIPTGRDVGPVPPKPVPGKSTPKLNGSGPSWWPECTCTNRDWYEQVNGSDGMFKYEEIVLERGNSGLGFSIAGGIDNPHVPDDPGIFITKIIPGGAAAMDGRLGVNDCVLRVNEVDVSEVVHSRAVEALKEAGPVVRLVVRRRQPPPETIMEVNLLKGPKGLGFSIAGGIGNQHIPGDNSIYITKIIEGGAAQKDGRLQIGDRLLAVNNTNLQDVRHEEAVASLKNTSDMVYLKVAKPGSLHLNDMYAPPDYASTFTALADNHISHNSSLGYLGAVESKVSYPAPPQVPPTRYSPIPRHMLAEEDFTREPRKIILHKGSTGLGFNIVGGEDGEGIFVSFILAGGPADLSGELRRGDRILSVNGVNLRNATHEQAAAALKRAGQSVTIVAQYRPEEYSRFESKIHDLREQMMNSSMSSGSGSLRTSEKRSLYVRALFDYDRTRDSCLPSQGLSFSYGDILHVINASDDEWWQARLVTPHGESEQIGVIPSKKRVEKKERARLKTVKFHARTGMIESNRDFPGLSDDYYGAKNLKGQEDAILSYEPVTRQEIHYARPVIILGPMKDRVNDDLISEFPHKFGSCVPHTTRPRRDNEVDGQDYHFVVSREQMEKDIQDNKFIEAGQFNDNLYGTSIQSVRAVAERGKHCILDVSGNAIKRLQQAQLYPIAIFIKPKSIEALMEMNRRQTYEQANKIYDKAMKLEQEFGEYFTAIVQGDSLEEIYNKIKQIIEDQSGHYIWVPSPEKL
Sequence of UniProt Q8WYA6 (Q8WYA6 whole entry, looked up): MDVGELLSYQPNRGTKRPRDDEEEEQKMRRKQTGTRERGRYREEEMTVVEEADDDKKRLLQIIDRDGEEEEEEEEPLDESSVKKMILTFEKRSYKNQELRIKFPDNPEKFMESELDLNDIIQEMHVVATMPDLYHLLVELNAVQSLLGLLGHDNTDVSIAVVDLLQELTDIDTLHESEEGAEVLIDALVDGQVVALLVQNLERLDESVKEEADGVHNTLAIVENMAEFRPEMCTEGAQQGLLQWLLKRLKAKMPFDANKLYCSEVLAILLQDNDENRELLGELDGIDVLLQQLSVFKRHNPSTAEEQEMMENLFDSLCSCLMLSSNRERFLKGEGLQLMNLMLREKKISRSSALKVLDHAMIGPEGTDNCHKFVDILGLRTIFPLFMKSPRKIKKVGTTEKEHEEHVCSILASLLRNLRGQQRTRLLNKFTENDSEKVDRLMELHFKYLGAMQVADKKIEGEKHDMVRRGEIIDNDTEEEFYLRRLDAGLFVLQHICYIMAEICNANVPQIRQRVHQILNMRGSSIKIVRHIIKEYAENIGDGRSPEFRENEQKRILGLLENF
Sequence of UniProt Q16850 (Q16850 whole entry, looked up): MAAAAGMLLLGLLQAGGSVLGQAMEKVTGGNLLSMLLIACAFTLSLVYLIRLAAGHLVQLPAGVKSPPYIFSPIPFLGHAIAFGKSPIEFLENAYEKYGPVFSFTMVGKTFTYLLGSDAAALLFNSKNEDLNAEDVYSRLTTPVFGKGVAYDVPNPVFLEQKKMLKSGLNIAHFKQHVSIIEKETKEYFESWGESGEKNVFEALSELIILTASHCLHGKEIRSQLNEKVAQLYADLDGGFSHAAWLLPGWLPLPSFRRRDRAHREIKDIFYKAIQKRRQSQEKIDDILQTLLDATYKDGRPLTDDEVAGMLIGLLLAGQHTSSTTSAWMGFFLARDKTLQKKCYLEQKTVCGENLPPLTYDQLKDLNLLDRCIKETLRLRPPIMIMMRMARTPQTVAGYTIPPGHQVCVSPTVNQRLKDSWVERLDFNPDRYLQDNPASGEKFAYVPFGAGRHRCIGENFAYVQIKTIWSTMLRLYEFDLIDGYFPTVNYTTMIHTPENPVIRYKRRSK
Sequence of UniProt Q9H2P9 (Q9H2P9 whole entry, looked up): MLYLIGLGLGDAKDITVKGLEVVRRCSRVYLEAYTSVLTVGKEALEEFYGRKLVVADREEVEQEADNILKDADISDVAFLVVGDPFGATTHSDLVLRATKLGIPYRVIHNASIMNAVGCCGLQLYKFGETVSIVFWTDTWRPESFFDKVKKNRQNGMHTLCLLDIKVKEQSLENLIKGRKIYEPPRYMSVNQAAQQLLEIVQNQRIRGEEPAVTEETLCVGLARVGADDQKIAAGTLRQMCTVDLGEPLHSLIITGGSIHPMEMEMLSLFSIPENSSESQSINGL
Sequence of UniProt O75208 (O75208 whole entry, looked up): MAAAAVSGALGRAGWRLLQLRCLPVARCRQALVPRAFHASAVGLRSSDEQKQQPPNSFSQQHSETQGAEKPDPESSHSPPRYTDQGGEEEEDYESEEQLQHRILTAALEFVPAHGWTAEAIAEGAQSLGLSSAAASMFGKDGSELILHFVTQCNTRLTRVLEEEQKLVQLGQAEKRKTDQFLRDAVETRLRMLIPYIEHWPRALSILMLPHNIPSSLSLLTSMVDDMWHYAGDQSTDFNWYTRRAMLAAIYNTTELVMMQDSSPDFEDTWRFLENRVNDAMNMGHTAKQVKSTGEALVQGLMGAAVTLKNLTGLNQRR
Sequence of UniProt Q7Z401 (Q7Z401 whole entry, looked up): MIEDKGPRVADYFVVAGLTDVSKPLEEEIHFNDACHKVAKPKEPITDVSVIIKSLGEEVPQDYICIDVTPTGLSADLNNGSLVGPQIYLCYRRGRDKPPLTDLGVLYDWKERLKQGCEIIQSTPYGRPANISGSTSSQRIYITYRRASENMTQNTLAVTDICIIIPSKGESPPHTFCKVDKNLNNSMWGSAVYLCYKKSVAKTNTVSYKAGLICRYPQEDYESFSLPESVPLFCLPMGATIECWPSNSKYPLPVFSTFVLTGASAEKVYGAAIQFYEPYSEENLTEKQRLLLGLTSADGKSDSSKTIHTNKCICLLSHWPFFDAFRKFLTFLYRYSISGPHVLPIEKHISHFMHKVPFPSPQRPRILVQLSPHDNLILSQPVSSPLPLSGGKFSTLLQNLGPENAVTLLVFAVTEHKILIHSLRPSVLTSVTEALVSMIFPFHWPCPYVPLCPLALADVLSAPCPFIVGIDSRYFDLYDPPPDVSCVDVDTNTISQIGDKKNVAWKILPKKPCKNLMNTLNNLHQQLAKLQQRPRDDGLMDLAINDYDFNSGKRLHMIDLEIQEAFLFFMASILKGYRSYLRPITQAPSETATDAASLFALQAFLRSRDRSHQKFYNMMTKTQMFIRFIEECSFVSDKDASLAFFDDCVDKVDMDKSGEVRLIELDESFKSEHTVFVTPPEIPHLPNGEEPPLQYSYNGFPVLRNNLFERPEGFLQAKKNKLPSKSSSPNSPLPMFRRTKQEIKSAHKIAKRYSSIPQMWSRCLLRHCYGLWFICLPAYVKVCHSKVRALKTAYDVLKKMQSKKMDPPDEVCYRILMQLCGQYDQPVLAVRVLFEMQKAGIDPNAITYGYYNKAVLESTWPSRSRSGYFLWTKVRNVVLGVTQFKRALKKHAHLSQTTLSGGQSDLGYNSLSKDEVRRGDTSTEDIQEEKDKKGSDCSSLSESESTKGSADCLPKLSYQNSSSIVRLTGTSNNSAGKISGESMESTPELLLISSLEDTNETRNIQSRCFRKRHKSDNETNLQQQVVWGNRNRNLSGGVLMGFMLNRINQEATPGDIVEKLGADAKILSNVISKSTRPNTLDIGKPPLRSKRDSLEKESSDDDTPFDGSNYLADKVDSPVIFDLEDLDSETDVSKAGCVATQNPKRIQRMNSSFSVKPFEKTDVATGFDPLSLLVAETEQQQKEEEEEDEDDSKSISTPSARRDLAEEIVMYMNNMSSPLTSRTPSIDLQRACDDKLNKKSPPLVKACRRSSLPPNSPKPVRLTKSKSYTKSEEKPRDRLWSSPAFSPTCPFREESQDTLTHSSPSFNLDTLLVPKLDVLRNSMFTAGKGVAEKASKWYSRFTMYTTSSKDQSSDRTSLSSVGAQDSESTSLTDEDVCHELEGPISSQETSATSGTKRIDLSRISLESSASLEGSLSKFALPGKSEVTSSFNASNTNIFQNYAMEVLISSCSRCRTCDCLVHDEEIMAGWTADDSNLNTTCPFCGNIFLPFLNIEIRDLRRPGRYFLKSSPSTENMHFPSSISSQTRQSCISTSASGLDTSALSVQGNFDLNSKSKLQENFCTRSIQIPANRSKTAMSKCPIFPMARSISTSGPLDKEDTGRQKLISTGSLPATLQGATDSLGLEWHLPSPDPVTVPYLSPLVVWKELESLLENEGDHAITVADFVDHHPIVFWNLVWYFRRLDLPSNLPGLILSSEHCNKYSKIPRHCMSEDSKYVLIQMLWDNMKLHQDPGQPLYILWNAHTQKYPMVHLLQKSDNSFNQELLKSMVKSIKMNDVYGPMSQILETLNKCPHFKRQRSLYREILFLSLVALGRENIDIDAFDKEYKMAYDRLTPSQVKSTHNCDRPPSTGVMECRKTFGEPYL
Sequence of UniProt Q14019 (Q14019 whole entry, looked up): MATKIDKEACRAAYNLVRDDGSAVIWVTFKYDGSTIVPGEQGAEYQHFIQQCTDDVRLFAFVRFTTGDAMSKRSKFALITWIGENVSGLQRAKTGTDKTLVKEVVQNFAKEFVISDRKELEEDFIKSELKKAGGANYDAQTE

Row | Target | log2 fold change (lapatinib) | log2 fold change (pictilisib) | log2 fold change (crizotinib) | log2 fold change [1] | log2 fold change (duvelisib) | log2 fold change (gandotinib) | log2 fold change (tozasertib) | log2 fold change (doramapimod) | log2 fold change (bafetinib) | log2 fold change [2]
1 | COPS9 (UniProt Q8WXC6) | 0.148 | – | – | – | – | – | – | – | – | –
2 | CNST (UniProt Q6PJW8) | 0.005 | 0 | 0.031 | -0.022 | -0.007 | 0.033 | 0.019 | 0.005 | 0.033 | 0.025
3 | DES (UniProt P17661) | -0.079 | -0.03 | -0.082 | -0.301 | 0.098 | 0.13 | -0.014 | 0.047 | -0.051 | 0.121
4 | CMIP (UniProt Q8IY22) | 0.002 | -0.013 | -0.001 | 0.046 | -0.035 | -0.062 | 0.017 | -0.094 | -0.064 | 0.002
5 | DDX54 isoform 2 (UniProt Q8TDD1) | -0.03 | 0.075 | -0.057 | -0.025 | 0.025 | 0.01 | 0.035 | 0.019 | 0.11 | 0.101
6 | DIAPH1 (UniProt O60610) | -0.007 | 0.014 | 0.004 | 0.06 | -0.006 | -0.063 | 0.004 | -0.003 | -0.001 | -0.021
7 | CWC22 (UniProt Q9HCG8) | 0.059 | -0.027 | -0.051 | 0.46 (active) | 0.011 | -0.207 | 0.072 | -0.019 | -0.088 | -0.109
8 | COQ9 (UniProt O75208) | -0.033 | -0.021 | 0.014 | 0.055 | -0.052 | -0.12 | 0.02 | -0.055 | 0.032 | 0.019
9 | DNAJC1 (UniProt Q96KC8) | -0.057 | 0.013 | -0.086 | 0.033 | -0.046 | -0.262 (active) | 0.019 | -0.117 | 0.001 | -0.064
10 | COG4 (UniProt Q9H9E3) | -0.02 | -0.164 | -0.088 | -0.014 | 0.022 | -0.207 | 0.018 | 0.026 | 0.025 | 0.036
11 | COG5 isoform 2 (UniProt Q9UP83) | -0.059 | -0.03 | -0.025 | 0.027 | 0.007 | -0.071 | 0.013 | -0.024 | -0.034 | 0.062
12 | DMAC2L (UniProt Q99766) | -0.021 | -0.036 | 0.012 | -0.048 | -0.037 | 0.047 | 0.087 | 0.002 | 0.009 | 0.1
13 | DPH5 isoform 5 (UniProt Q9H2P9) | 0.009 | 0.025 | 0.126 | -0.019 | 0.128 | 0.495 (active) | 0.005 | -0.024 | 0.143 | 0.101
14 | DCP1A (UniProt Q9NPI6) | -0.015 | -0.015 | -0.042 | -0.008 | 0.023 | 0.003 | -0.03 | -0.031 | 0.043 | 0.089
15 | DERA (UniProt Q9Y315) | -0.002 | -0.028 | -0.015 | 0.732 (active) | -0.004 | -0.072 | -0.028 | -0.001 | 0.012 | -0.132
16 | CYP51A1 (UniProt Q16850) | 0.105 | 0.024 | 0.023 | -0.036 | -0.065 | 0.447 (active) | 0 | 0.089 | 0.385 (active) | 0.045

Row | Target | log2 fold change (lapatinib) | log2 fold change (pictilisib) | log2 fold change (crizotinib) | log2 fold change [1] | log2 fold change (duvelisib) | log2 fold change (gandotinib) | log2 fold change (tozasertib) | log2 fold change (doramapimod) | log2 fold change (bafetinib) | log2 fold change [2]
17 | DENND4A isoform 2 (UniProt Q7Z401) | -0.034 | 0.001 | -0.038 | -0.206 | -0.067 | 0.045 | -0.027 | -0.009 | -0.064 | 0.203
18 | CSNK2A1, A0A2R8Y4D6 | -0.132 | – | – | – | – | – | – | – | – | –
19 | COTL1 (UniProt Q14019) | 0.007 | 0.016 | 0.045 | 0.245 | -0.009 | -0.062 | 0.024 | -0.044 | 0.102 | -0.122
20 | DHRS1 (UniProt Q96LJ7) | -0.138 | -0.089 | -0.014 | -0.037 | 0.406 (active) | 0.099 | -0.281 | -0.015 | 0.056 | 0.092
21 | CTNNBL1 (UniProt Q8WYA6) | 0 | -0.011 | -0.032 | 0.015 | 0 | -0.058 | 0.033 | 0.058 | -0.103 | 0.043
22 | DHFR (UniProt P00374) | -0.012 | -0.069 | -0.054 | 0.04 | -0.015 | -0.099 | 0.022 | 0.011 | -0.047 | -0.077
23 | CSNK1G3 isoform 4 (UniProt Q9Y6M4) | -0.035 | – | – | – | – | – | – | – | – | –
24 | CNOT2 (UniProt Q9NZN8) | -0.027 | -0.014 | -0.023 | 0.111 | -0.008 | -0.093 | 0.001 | -0.01 | 0.024 | -0.005
25 | CORO1A (UniProt P31146) | -0.018 | -0.058 | -0.008 | -0.069 | 0.038 | 0.037 | 0.089 | 0.009 | -0.028 | -0.001
26 | DENND6A (UniProt Q8IWF6) | -0.077 | -0.079 | 0.028 | -0.013 | -0.022 | -0.006 | -0.038 | 0.054 | -0.099 | 0.086
27 | DDX39A (UniProt O00148) | -0.004 | 0.021 | 0.006 | -0.022 | 0.004 | -0.104 | -0.008 | -0.046 | -0.004 | 0.093
28 | DLG3 isoform 2 (UniProt Q92796) | 0.008 | 0.073 | -0.01 | -0.047 | 0.125 | 0 | 0.097 | 0.043 | 0.055 | 0.065
29 | CNOT4 isoform 9 (UniProt O95628) | -0.006 | -0.014 | 0.077 | -1.01 (active) | -0.009 | 0.298 | 0.04 | -0.184 | -0.031 | 0.271
30 | CXXC1 isoform 2 (UniProt Q9P0U4) | -0.024 | 0.107 | -0.089 | 0.058 | 0.154 | -0.046 | -0.028 | 0.018 | -0.047 | 0.005
31 | DHRS3 (UniProt O75911) | 0.02 | -0.051 | -0.024 | -0.044 | -0.025 | 0.059 | -0.043 | 0.035 | -0.032 | 0.011
32 | DGCR8 (UniProt Q8WYQ5) | -0.023 | -0.048 | 0.039 | -0.056 | -0.014 | -0.032 | -0.012 | 0.04 | -0.009 | 0.044
